High-throughput results: PubChem, The Scripps Research Institute Molecular Screening Center
Compounds with a hit are over-represented: about 3.4% of the library has one in this group of screens.
GPR151 activ = activators of human GPR151; Q8TDV0; PathHunter beta-arrestin GPR151 cells, luminescence; activation, % at 11.2 µM; 1% of 650,000 active; in the data active means activation above about 4.9%;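 further: 0% = median of compound wells and 100% = cells with positive control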
MITF primary = human MITF inhibition, primary screen; AlphaScreen MITF homodimerization, bead proximity signal; inhibition, % at 2.6 µM; 0.91% of 650,000 active; in the data active means inhibition above about 50%;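 further: 0% = vehicle wells with protein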
Target sequence (O75030 whole entry, looked up): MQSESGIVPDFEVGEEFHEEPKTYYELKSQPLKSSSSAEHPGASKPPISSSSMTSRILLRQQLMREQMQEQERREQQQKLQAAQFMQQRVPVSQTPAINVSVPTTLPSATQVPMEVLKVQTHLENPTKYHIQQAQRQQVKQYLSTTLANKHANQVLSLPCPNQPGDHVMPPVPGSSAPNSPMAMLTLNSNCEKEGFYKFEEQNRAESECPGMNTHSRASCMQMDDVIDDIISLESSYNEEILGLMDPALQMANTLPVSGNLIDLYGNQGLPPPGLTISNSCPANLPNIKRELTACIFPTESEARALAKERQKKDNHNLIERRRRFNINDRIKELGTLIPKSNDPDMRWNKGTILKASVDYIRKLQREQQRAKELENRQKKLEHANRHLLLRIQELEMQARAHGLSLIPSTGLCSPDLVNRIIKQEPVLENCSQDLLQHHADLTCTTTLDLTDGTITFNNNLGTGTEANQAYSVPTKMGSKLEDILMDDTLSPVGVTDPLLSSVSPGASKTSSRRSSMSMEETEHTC
FBW7 activator = activators of human E3 ligase FBW7; Q969H0; AlphaScreen FBW7–phospho-cyclin E peptide binding, activator screen; normalized activity (activation), % at 26.1 µM; 0.13% of 650,000 active; in the data active means normalized activity above about 1.9%;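 further: purified mutant Fbw7 with reduced substrate affinity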
TEAD-YAP inh = TEAD-YAP interaction inhibition. HEK-TIYL cells, TEAD-Gal4/YAP UAS-luciferase luminescence. inhibition, % at 9.12 µM. 1.4% of 640,000 active; in the data active means inhibition above about 32%;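 further: 0% = median of test compound wells and 100% = reference inhibitor wells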
GPR151 confirm = confirmation of human GPR151 activators | shares compounds with GPR151 activ | GPR151 PathHunter beta-arrestin cells, luminescence, 90 min; % of EA-reagent control over plate median | activation, % at 11.2 µM | 6,700 tested, under 10 active;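 active means mean percent activation across replicates above the confirmation screen cutoff of 4.91%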
GPR119 ag = activates human GPR119 in a GPR151 counter-screen | shares compounds with GPR151 activ | GPR119 PathHunter beta-arrestin cells, luminescence, 90 min; 0 = compound-well median, 100 = enzyme-acceptor control | activation, % at 11.2 µM | 0.3% of 6,700 active;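 active means mean percent activation in the counterscreen above 29.09%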;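 further: counterscreen on off-target GPR119 to flag nonselective hits from the GPR151 activator screen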
The depositor's hits bear a star; nt = not tested or not shown; ! = not active in a repeat.

SMILES	GPR151 activ	MITF primary	FBW7 activator	TEAD-YAP inh	GPR151 confirm	GPR119 ag
O=C(NC1CC1)C1CCN(C(=O)Nc2ccccc2)CC1	-0.7	-0.7	0.2	-54.5	nt	nt
O=S(=O)(O)c1cc(O)c2cc(Nc3ccccc3)ccc2c1	1.1	44.4	-0.4	12.4	nt	nt
COc1cc(NS(=O)(=O)c2ccc3c(c2)SC(C)CN3C(C)=O)cc(OC)c1 (centres undefined)	0.6	-6.6	0.0	15.1	nt	nt
CCOC(=O)C(=O)Nc1ncc(Cl)s1	5.4*	4.2	-0.2	10.6	0.5	5.7
COc1ccc(/C=C2\C=C(c3ccccc3)N(c3ccc(-c4ccccc4)cc3)C2=O)cc1	7.0*	6.5	0.1	7.9	1.2	5.6
CCC1CN(CCNC(=O)Cn2ncc3ccccc32)Cc2cc(OC)ccc2O1 (centres undefined)	8.2*	-1.1	0.6	-1.1	1.2	11.6
CCOC(=O)c1cc(C(=O)NNC(=O)/C=C/C(=O)O)c(C)nc1C	5.3*	5.6	-0.1	-2.3	0.5	-5.2
CCOC(=O)C1(N(CC)CC)Sc2cc(C)ccc2NC1=O (centres undefined)	-1.8	7.2	-0.2	-0.9	nt	nt
N#CCSc1nc2cc(C(=O)N3CCOCC3)ccc2c(=O)n1CCc1ccccc1	-0.2	10.7	0.2	13.9	nt	nt
COc1ccc(CC(=O)NC(C)C)cc1	0.2	-3.5	1.4	-1.8	nt	nt
O=c1c(NCC2CCCO2)c(-c2ccccc2)c1=O (centres undefined)	-0.6	8.0	0.1	5.8	nt	nt
CC(=O)Nc1ccc(S(=O)(=O)NCCNC(=O)c2ccccc2F)cc1	6.3*	4.1	-0.1	-8.8	-1.6	-13.2
CCCC(c1nnnn1C(C)(C)C)N1CCN(C2CCCC2)CC1 (centres undefined)	0.6	-3.3	-0.1	1.9	nt	nt
CCN1CCN(C(=O)C(CC(C)C)N2Cc3ccccc3C2=O)CC1 (centres undefined)	5.5*	0.7	-0.1	-4.5	0.0	-1.8
O=C(NCc1ccc(F)cc1)C(=O)Nc1cccc(Cl)c1	5.1*	-3.3	0.1	-6.3	2.7	-0.4
COc1ccc(S(=O)(=O)Nc2ccccc2C(=O)NC(C)C)cc1OC	18.4*	-1.6	-0.1	-0.5	0.5	6.1
CCOC(=O)C1=C(C)N=c2s/c(=C\c3cc(C)n(-c4ccc([N+](=O)[O-])cc4)c3C)c(=O)n2C1c1ccccc1Cl (centres undefined)	-0.1	-10.0	0.1	-1.3	nt	nt
O=C(COC(=O)c1cc([N+](=O)[O-])ccc1NCCO)Nc1ccc(F)cc1	1.1	-38.2	0.0	10.8	nt	nt
COc1ccc(-c2c3c(=O)n(C)c(=O)n(C)c3cn2-c2cc(C)ccc2O)cc1	5.4*	12.9	-0.1	-10.0	0.0	10.6
COc1ccc(N2C(=O)NC3CC2(C)Oc2c(OC)cccc23)c(OC)c1 (centres undefined)	6.7*	7.3	-0.1	12.3	2.1	11.3
CCC(=O)N1CCN(c2ccc(N)cc2Cl)CC1	1.6	9.7	0.1	9.3	nt	nt
CCNS(=O)(=O)c1ccc(CCC(=O)NC2CC2)cc1	6.7*	11.4	0.1	-11.8	0.3	10.2
CC(C)CCn1nc(C(=O)N2C(=O)c3cccc(N)c3C2=O)c2ccccc2c1=O	-0.4	-4.2	0.0	5.5	nt	nt
COc1cccc(CN2CCN(S(=O)(=O)c3cccc([N+](=O)[O-])c3)CC2)c1	-1.1	12.0	-0.2	2.4	nt	nt
CC(=O)Nc1cccc(-c2csc(Nc3ccccc3Cl)n2)c1	5.0*	0.6	0.1	-67.1	-0.1	4.7
SMILES	GPR151 activ	MITF primary	FBW7 activator	TEAD-YAP inh	GPR151 confirm	GPR119 ag
Cc1cccc(N2N=C(c3ccccc3)CC2=O)c1C	8.8*	6.0	-0.2	13.6	-0.6	10.5
c1ccc2c(c1)sc1nnc(SCc3cn4cccnc4n3)n12	5.0*	4.9	0.0	-9.2	-0.9	-12.3
Cc1cc(C)n2nc(C(=O)N/N=C/c3cc([N+](=O)[O-])ccc3O)nc2n1	5.8*	3.2	-0.8	2.4	-0.6	-2.9
Cc1cccc(NC(=S)N(Cc2cccs2)C2CCCCC2)c1	-0.3	10.6	0.1	4.4	nt	nt
COc1cccc(OC)c1C(=O)NCc1nc(-c2ccc(Cl)cc2)no1	8.0*	0.9	-0.2	8.5	-0.2	-8.8
O=C(Nc1ccc([N+](=O)[O-])cc1Cl)c1ccccc1Cl	8.1*	-17.5	0.0	-10.6	1.2	11.4
COc1ccc(/C=C2/c3ccccc3-c3cc4c(C)cc(C)nc4cc32)cc1OC	5.8*	3.5	-0.1	-9.2	0.6	1.2
O=C(Nc1ccccc1)c1ccccc1OCC(O)Cn1cnc2ccccc21 (centres undefined)	3.1	-8.3	0.5	2.1	nt	nt
Fc1ccc(C(c2nnnn2Cc2ccco2)N2CCN(Cc3ccccc3)CC2)cc1 (centres undefined)	5.8*	-0.8	-0.2	-2.0	0.1	-1.8
C=CCOc1ccc(/C=C2\C(=O)NN(c3ccccc3)C2=O)cc1OC	5.3*	4.5	-0.1	1.2	-0.4	2.5
Cc1nc(NC(=O)/C=C/c2ccccc2)sc1C(=O)Nc1cccnc1	9.1*	-7.3	-0.1	12.3	-0.5	-5.3
Cc1ccc(C(=O)OC2CC(C)CCC2C(C)C)cc1[N+](=O)[O-] (centres undefined)	0.4	13.5	0.0	7.8	nt	nt
CC(C)c1ccc(NC(=O)c2cc(S(=O)(=O)NCCc3ccccc3)ccc2F)cc1	5.8*	4.2	-0.2	12.5	-1.2	-12.0
Cc1ccc(OCC(=O)Nc2cc(C)on2)c(C)c1	-0.6	-12.1	0.1	-1.1	nt	nt
O=C(Nc1nc(-c2ccccn2)cs1)C1CC1	-0.6	34.8	0.1	-27.2	nt	nt
O=C(NC(=S)Nc1cccnc1)c1cccc2ccccc12	-0.7	-7.5	-0.4	-3.8	nt	nt
Cc1cc(/C=N/n2cnnc2)c(C)n1-c1ccc(Cl)cc1Cl	5.3*	1.9	-0.1	6.2	0.1	-1.4
COc1cccc(C=O)c1OCc1ccc(F)cc1	5.2*	-11.9	0.0	0.0	0.5	-5.3
COc1ccc(-c2cc(C(F)(F)F)n3nc(C(=O)Nc4cccc(C(C)=O)c4)cc3n2)cc1OC	-0.1	8.5	0.2	-3.5	nt	nt
O=C(NCCC1CCCCN1S(=O)(=O)c1ccccc1)Nc1ccc(Cl)cc1 (centres undefined)	8.1*	8.1	-0.1	5.6	-0.6	-10.9
Cc1ccc(CC(CC(=O)O)C(=O)O)cc1 (centres undefined)	6.8*	0.6	0.1	-1.2	-0.9	-13.5
O=C(Cc1cccc2ccccc12)Nc1nnc(-c2ccc(Cl)s2)o1	5.1*	-6.1	-0.1	-3.1	1.1	7.6
COc1cccc(N2CC(C(=O)N3CCN(CCn4nc(C)cc4C)CC3)CC2=O)c1 (centres undefined)	8.1*	8.9	0.3	5.3	1.6	-0.2
COc1cccc(CNC(=O)CCS(=O)(=O)c2ccc3c(c2)SCC(=O)N3)c1	10.7*	11.5	-0.1	1.7	-0.3	-7.9
